Screens (PubChem)
The list is not random: actives were taken first. Their share in the collection is about 5%.
ALR H2O2 inh = human ALR oxidase inhibition via reduced H2O2 | AID 485317 | purified ALR, DTT oxidation, H2O2 HRP-luminol luminescence | actives 3.8% (n = 290,000) | inhibition, % (test concentration not listed) | P55789;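 active = mean replicate inhibition above about 79%, with every replicate also reaching it, limit read from the data; inconclusive = only one of the two criteria met; inactive = mean below limit and not every replicate reaching it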
CHT allo act = human CHT allosteric activation; Q9GZV3; CHT-expressing cells, membrane potential dye, choline EC20; hits give high values; LV-AA mutant CHT in HEK293 cells; B-score at 10 µM; actives 0.49% (n = 310,000); AID 488977;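 active = initial fluorescence not abnormally high and integrated response B-score, plate-corrected, over 3 SD above library mean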
Target sequence (Q9GZV3 whole entry, looked up): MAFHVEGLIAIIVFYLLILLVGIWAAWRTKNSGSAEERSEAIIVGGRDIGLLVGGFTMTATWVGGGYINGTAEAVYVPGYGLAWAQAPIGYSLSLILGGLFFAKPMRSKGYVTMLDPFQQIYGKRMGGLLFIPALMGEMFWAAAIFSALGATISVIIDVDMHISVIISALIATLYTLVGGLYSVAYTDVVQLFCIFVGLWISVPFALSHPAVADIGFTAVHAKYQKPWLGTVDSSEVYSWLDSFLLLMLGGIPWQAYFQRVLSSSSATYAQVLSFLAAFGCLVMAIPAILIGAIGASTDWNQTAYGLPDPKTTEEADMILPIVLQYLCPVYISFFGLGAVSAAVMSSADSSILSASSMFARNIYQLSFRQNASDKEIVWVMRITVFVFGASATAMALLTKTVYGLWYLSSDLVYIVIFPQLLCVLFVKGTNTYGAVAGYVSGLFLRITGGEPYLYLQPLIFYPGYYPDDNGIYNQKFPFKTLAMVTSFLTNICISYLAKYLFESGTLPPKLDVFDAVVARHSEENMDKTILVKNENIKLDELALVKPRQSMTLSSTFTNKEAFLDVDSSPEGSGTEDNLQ
CHT block = inhibits the human high affinity choline transporter | Q9GZV3 | CHT-expressing cells, membrane potential dye, choline response; hits give low values | B-score at 10 µM | actives 0.86% (n = 310,000) | AID 488975;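 active = B-score over 3 SD under the library average, and starting fluorescence ratio not unusually high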;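 note: choline stimulus applied at its EC90 after an EC20 pre-addition; B-score computed on integrated fluorescence ratio after choline addition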
AI-2 QS modul = Vibrio harveyi AI-2 quorum sensing modulation. Vibrio harveyi JMH597 AI-2 luminescence/OD600 ratio, 9 h; hits give low values; strain lacks LuxN and CqsS sensors; 0 = neutral-control median. activity change, % at 7.5 µM. actives 0.4% (n = 300,000). AID 2094; in the data active = activity change below about -75%, passing the limit was not always enough; inconclusive = no clear call, values can overlap the other calls;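 note: luminescence divided by OD600 gain over 9 h not by final OD600 alone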
PREPL inhibitor = human PREPL enzyme inhibition; recombinant PREPL, fluorescence polarization activity-based probe; Q4J6C6; actives 0.68% (n = 320,000); AID 2751; inhibition, % at 5.96 µM; in the data active = inhibition above about 43%
Large screens that a line does not name were inactive.

COc1cccc(C(=O)N/N=C(\C)c2ccc(NC(=O)Cc3ccccc3)cc2)c1OC	none (no result: PREPL inhibitor)
CSCC[C@H](NC(=O)N1CCn2c1nc1ccccc12)C(=O)N1CCCCC1	ALR H2O2 inh 97.5
COc1ccc(N2CCN(C(=O)c3ccccc3N(C)S(=O)(=O)c3ccccc3)CC2)cc1	ALR H2O2 inh 90
COc1cc(/C=C/CN2CCN(Cc3ccc(C)o3)C(CCO)C2)ccc1O (stereo not given)	ALR H2O2 inh 98
CCS(=O)c1ccccc1C(=O)OCC(=O)N1CCC(c2ccccc2)=N1 (stereo not given)	none (no result: CHT allo act, CHT block, AI-2 QS modul)
Cn1cnnc1SCC(=O)Nc1ccccc1	none
CC(=O)Oc1ccc2ccccc2c1C(NC(=O)Cc1ccccc1)c1ccc(Cl)cc1 (stereo not given)	none (no result: ALR H2O2 inh)
O=C(NNC(=S)Nc1ccc(Br)cc1)c1ccccc1	ALR H2O2 inh 97.5 (no result: PREPL inhibitor)
CCCCn1c(N)c(N(CC)C(=O)C2=COCCO2)c(=O)[nH]c1=O	none
O=C(c1ccc(C(F)(F)F)cc1)N1CCC(=O)N(C(COCc2ccc(C(F)(F)F)cc2)Cc2ccccc2)CC1 (stereo not given)	none
Cc1cc(OC(F)F)ccc1NC(=O)Nc1ccc([N+](=O)[O-])cc1	none (no result: ALR H2O2 inh)
CCN(CC)S(=O)(=O)c1cccc(C(=O)N/N=C/c2ccc(OC)c(O)c2)c1	ALR H2O2 inh 96.6
N#Cc1c2n(c3c(=O)n(Cc4ccc(Cl)cc4)cnc13)CCCCC2	none (no result: ALR H2O2 inh)
C=CCn1c(C)csc1=Nc1ccc(C(C)=O)cc1	none
COc1ccc(NC2CCCN(C(=O)CN3CCOC3=O)C2)cc1OC (stereo not given)	ALR H2O2 inh 100
COc1ccc([C@H]2[C@@H]3C=CCC[C@@]3(C)C(=O)N2Cc2ccccc2)cc1Cl	none (no result: ALR H2O2 inh)
C=CC[n+]1c(/C=C/c2ccc(OC(C)=O)c(OC)c2)ccc2ccccc21	CHT allo act 7.44 (no result: ALR H2O2 inh)
COc1ccc(OC)c(/C(C)=N/Nc2ccc(C(=O)O)cc2)c1	ALR H2O2 inh 98.8
COc1ccc(CCNC(=O)CSc2ccc(-c3ccncc3)nn2)cc1	none
O=C(COC(=O)CCS(=O)(=O)c1ccc(Cl)cc1)NCCc1ccc(Cl)cc1Cl	none
CCOC(=O)/C(=N\Nc1ccccc1Cl)N1CCN(Cc2ccccc2)CC1	none
CNC(=S)N(CCc1c(C)[nH]c2ccccc12)Cc1cccnc1	ALR H2O2 inh 100
O=C(CN(C(=O)CNC(=O)c1cccs1)c1cccc(F)c1)NC1CCCC1	none
Oc1ccccc1N1CCN(c2nnnn2-c2ccccc2)CC1	ALR H2O2 inh 99.2
Cc1ccc(NC2CCCN(C(=O)c3ccc(-n4ccnc4)cc3)C2)cc1C (stereo not given)	none
O=[N+]([O-])c1ccc(C2=NCCO2)cc1	none
Cn1cnnc1SCC(=O)Nc1ccc(N2CCCCC2)cc1	ALR H2O2 inh 99 (no result: CHT allo act, CHT block, AI-2 QS modul)
CCc1ccc(/C=N/NC(=O)Cc2cccn2C)cc1	ALR H2O2 inh 96
CCN1CCN(c2nc(-c3ccncc3)nc3ccccc23)CC1	CHT block -6.9
CCOc1cc(C=NNC(=O)c2cccc(S(=O)(=O)N3CCCC3)c2)ccc1O	ALR H2O2 inh 95.1 (no result: CHT allo act, CHT block, AI-2 QS modul)
Cc1cc(-c2ccccc2)n(-c2ccccc2)n1	none (no result: ALR H2O2 inh)
Cc1ccc(-c2nc(CS(=O)(=O)CC(=O)N3CCN(C)CC3)c(C)o2)cc1	none
Cc1ccc(-n2c(-c3cccnc3)n[nH]c2=S)c(C)c1	ALR H2O2 inh 84
Cc1ccc(N2CN=C3SCC(=O)N3C2)cc1C	none
CS(=O)(=O)c1ccc(C(=O)NNC(=O)c2ccccc2-n2cccc2)cc1	none (no result: ALR H2O2 inh, CHT allo act, CHT block, AI-2 QS modul)
CCN(CC)CCNC(=O)c1ccc(-n2c(C)cc3c2CCCC3=O)cc1	none (no result: AI-2 QS modul)
COc1ccc(/C=N/Nc2nc3ccccc3[nH]2)cc1OC	ALR H2O2 inh 99
CN1C(=O)SC(Nc2cccc3ccccc23)C1=O (stereo not given)	ALR H2O2 inh 90
Cc1ccc(CNC(=O)COC(=O)c2cc(=O)[nH]c3ccccc23)cc1	none (no result: CHT allo act, CHT block, AI-2 QS modul)
O=C(/C=C/c1ccc(Cl)cc1)N1CCN(Cc2ccccc2)CC1	none (no result: ALR H2O2 inh)
CC1(C(=O)N2CCN(c3ccc([N+](=O)[O-])cc3)CC2)CC1(Cl)Cl (stereo not given)	none
COc1ccc(C(=O)O)cc1NC(=S)NC(=O)/C=C/c1ccc(C(C)C)cc1	ALR H2O2 inh 97
C=CCn1c(N)cc(=O)nc1SCC(=O)Nc1ccc(C(=O)OC)cc1	ALR H2O2 inh 99
O=C(COC(=O)Cc1cccs1)NCC(=O)Nc1ccc(F)cc1	none (no result: CHT allo act, CHT block, AI-2 QS modul)
COC(=O)[C@@H](Cc1c[nH]c2ccccc12)NC(=O)C1CCCN(S(=O)(=O)c2ccc(C)cc2)C1 (stereo not given in full)	none (no result: PREPL inhibitor)
O=C(O)c1ccc(N2CCS(=O)(=O)CC2)cc1	none
Cc1ccc(SC(=O)COc2ccccc2C)cc1	ALR H2O2 inh 99
Cc1cc(CSC(=N)N)c(CSC(=N)N)cc1C	ALR H2O2 inh 99, CHT allo act 12
Cc1cccc(NC(=O)NNS(=O)(=O)c2ccc(F)cc2)c1	none (no result: ALR H2O2 inh)
C=CCn1c(C)cc(C2=NNC(=NC(C)(C)C)SC2)c1C	ALR H2O2 inh 99
Fc1ccccc1N1CCN(c2nnnn2-c2ccccc2)CC1	none
COc1cccc(-c2nc(CS(=O)(=O)CC(=O)NC3CCCc4ccccc43)c(C)o2)c1 (stereo not given)	ALR H2O2 inh 89
O=C(NC12CC3CC(CC(C3)C1)C2)c1ccc(=O)oc1	none (no result: ALR H2O2 inh)
O=C(NCCNC(=O)c1ccccn1)c1ccccc1	ALR H2O2 inh 95
CC(=O)Nc1cccc(NC(=O)c2cccc(-c3ccc(O)cc3)c2)c1	ALR H2O2 inh 99
CC(=O)c1ccc(NC(=O)CCNC(=O)c2ccc(Cl)cc2)cc1	none
CCCc1sc(N)nc1-c1ccc(C)cc1	ALR H2O2 inh 78
COC(=O)C(C)Sc1nnc(Cc2cc(=O)[nH]c(=O)[nH]2)n1-c1cccc(OC)c1 (stereo not given)	none
Cc1ccccc1CSCC(=O)NCc1ccco1	ALR H2O2 inh 88
Cc1cc(C)nc(NC(=O)c2ccc(Cl)c([N+](=O)[O-])c2)n1	none
CCc1c(C(=O)NNC(=S)Nc2ccc(S(=O)(=O)Nc3ncccn3)cc2)csc1C	ALR H2O2 inh 98
COc1cc2c(cc1OC)[C@H](C)N(C(=O)CSc1nc(O)c(C(C)C)c(=O)[nH]1)CC2	none (no result: ALR H2O2 inh)
C[C@@H]1CN([C@H](C)CO)C(=O)c2cc(NC(=O)Cc3cn(C)c4ccccc34)ccc2O[C@H]1CN(C)S(=O)(=O)c1ccc(F)cc1	none (no result: CHT allo act, CHT block, AI-2 QS modul)
CC(C)c1ccc(NC2CCCN(C(=O)c3ccc(N4CCOCC4)cc3)C2)cc1 (stereo not given)	ALR H2O2 inh 98
Cc1ccc(NC2CCCN(C(=O)c3ccc4nccnc4c3)C2)cc1C (stereo not given)	ALR H2O2 inh 98 (no result: PREPL inhibitor)
CCOC(=O)C(C)/C(C)=N/NC(N)=S (stereo not given)	ALR H2O2 inh 96
CCn1c(CS(=O)Cc2ccc(Cl)cc2Cl)nnc1SCc1c(Cl)cccc1Cl (stereo not given)	ALR H2O2 inh 99
COc1ccc(C(=O)N2CCCC(Nc3ccc(C)c(C)c3)C2)c(OC)n1 (stereo not given)	ALR H2O2 inh 83
